PubChem BioAssay

Tests used:
PEG-3 [1] = target: PEG-3 (UniProt Q6IN02); experiment: inhibition of PEG-3 promoter-driven reporter – cell-based, HeLa, luciferase, CREF/GAPDH counter-screen panel, dose response (AID 624167); conditions: CREF/GAPDH counter-screens; HeLa PEG-Prom luciferase reporter, overnight, run 1, dose range 1, at 100 µM (top of the series) unless noted
PEG-3 [2] = target: PEG-3 (UniProt Q6IN02); experiment: as above; conditions: CREF/GAPDH counter-screens; HeLa PEG-Prom luciferase reporter, overnight, run 2, dose range 1, at 100 µM (top of the series) unless noted
Rat fibroblasts (CREF) [3] = experiment: as above; conditions: CREF/GAPDH counter-screens; run 1, dose range 1, at 100 µM (top of the series)
Rat fibroblasts (CREF) [4] = experiment: as above; conditions: CREF/GAPDH counter-screens; run 2, dose range 1, at 100 µM (top of the series)
[5] = target: Tumor necrosis factor receptor superfamily member 10B (Homo sapiens) (UniProt O14763); experiment: viability loss of caspase-8 NB7 cells with TRAIL – with/without TRAIL, luminescence panel, confirmation (AID 651596); conditions: NB7 neuroblastoma + caspase-8, TRAIL sensitization, NB7 Caspase-8, with TRAIL, mean of runs, at 10 µM, stronger effect = higher value
[6] = as above; conditions: NB7 neuroblastoma + caspase-8, without TRAIL, NB7 Caspase-8, without TRAIL, mean of runs, at 10 µM

PEG-3, sequence (Q6IN02 whole entry, looked up): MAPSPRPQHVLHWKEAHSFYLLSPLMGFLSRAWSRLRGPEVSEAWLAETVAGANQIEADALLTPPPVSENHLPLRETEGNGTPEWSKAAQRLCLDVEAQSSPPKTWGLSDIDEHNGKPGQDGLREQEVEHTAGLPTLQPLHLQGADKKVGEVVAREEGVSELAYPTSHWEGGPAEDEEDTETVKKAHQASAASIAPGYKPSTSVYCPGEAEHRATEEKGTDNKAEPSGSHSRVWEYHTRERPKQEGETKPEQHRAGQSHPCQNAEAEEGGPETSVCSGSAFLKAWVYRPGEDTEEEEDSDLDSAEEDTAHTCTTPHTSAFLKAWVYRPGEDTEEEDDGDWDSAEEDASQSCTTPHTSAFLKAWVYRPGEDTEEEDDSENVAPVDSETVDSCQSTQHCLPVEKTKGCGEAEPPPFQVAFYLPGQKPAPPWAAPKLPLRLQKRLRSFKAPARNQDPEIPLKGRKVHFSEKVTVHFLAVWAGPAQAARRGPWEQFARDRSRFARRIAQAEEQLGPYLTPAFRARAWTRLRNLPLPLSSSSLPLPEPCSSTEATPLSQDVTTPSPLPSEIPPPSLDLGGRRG
Tumor necrosis factor receptor superfamily member 10B (Homo sapiens), sequence (O14763 whole entry, looked up): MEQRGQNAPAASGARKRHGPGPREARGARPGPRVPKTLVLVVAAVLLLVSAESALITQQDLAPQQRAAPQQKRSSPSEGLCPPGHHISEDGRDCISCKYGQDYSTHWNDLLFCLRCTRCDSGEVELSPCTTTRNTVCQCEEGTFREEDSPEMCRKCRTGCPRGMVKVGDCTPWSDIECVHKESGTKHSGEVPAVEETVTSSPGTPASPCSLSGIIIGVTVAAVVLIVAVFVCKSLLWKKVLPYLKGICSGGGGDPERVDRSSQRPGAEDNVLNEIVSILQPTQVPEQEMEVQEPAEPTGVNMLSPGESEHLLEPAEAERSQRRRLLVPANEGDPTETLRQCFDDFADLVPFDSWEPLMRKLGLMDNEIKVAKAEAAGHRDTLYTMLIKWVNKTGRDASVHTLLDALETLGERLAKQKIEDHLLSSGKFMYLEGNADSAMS

SMILES | inhibition (PEG-3 [1]) | inhibition (PEG-3 [2]) | inhibition (Rat fibroblasts (CREF) [3]) | inhibition (Rat fibroblasts (CREF) [4]) | activity [5] | activity [6]
C(=NNc1ccc2ccccc2n1)c1ccccn1 | 99% | 102% | 99% | 99.3% | 82.5% | 86%
C(=N\Nc1nc2ccccc2[nH]1)/c1ccccn1 | 93.6% | 101% | 93.7% | 96.8% | 92% | 95.6%
CC(=O)c1cccc(-c2ccnc3c2CC(C(=O)Nc2cccc(NS(C)(=O)=O)c2)O3)c1 (stereo not given) | 58% | 65% | 30% | 47.2% | 74.9% | 73.6%
O=C(NCCc1ccccc1F)c1ccc2c(c1)OCCO2 | 98.5% | 102% | 100% | 99.8% | 90.4% | 91%
OCC1OC(n2ccc3c(NO)ncnc32)C(O)C1O (stereo not given) | 99.4% | 101% | 95.4% | 94.6% | 98.8% | 99.1%
COCCn1c(C)cc(C(=O)CSc2nnc(C)s2)c1C | 96.1% | 94.9% | 90.8% | 90.7% | 53.5% | 49%
Fc1ccc(-c2nnc(NC3=NCCCCC3)o2)cc1 | 94.9% | 97.3% | 95.2% | 94% | 76% | 77.7%
CCOC(=O)c1cnc(Nc2nc3ccccc3o2)nc1C | 85.5% | 81.8% | 92% | 93% | 92.1% | 91.1%
Cc1cc(C(=O)COC(=O)c2ccccc2O)c(C)n1Cc1cccs1 | 88.8% | 94.8% | 94.6% | 87.5% | 95.7% | 95.5%
Cc1csc(NC(=O)c2ccc(N3CCCC3=O)cc2)n1 | 88.6% | 78.1% | 88.8% | 90.4% | 77.3% | 73.5%
Cc1ccc(C(=O)Nc2ncc([N+](=O)[O-])s2)cc1 | 91.3% | 96.1% | 85.9% | 88.8% | 68% | 62.8%
CCc1ccc(C(=O)Nc2nc3ccccc3[nH]2)cc1 | 95.9% | 97.2% | 98.4% | 98.5% | 98.2% | 98.5%
Cc1ccccc1-c1nc(-c2ccccn2)no1 | 96.7% | 92% | 99.5% | 99.3% | 88.8% | 86.8%
C=C1CC2(OC1=O)c1ccccc1CCc1ccccc12 | 102% | 101% | 95.7% | 97.7% | 97.2% | 99.3%
CCCCCCCNC(=O)C1(CC2CC(c3cccc(Br)c3)=NO2)CCNCC1 (stereo not given) | 99.6% | 101% | 99.7% | 99.2% | 60.5% | 98.4%
